In PubChem BioAssay (EPA / NIEHS):
Calls of active or inactive are those of the source. How the source made its calls: active means hit-call score of the fitted dose curve at least 0.9, where 1 is the maximum; inactive means score below 0.9.

Assay: APR_HepG2_StressKinase_24hr: Apredica 24-hour HepG2 Assay for Stress Kinase (AID 2282922)
Conditions: HepG2 stress kinase (phospho-c-Jun) imaging, actives raise or lower the signal
Procedure: APR_HepG2_24hr is a cell-based, multiplexed-readout assay that uses HepG2, a human liver cell line, with measurements taken at 24 hours after chemical dosing in a 384-well plate.APR_HepG2_StressKinase_24hr is one of 10 assay component(s) measured or calculated from the APR_HepG2_24hr assay. It is designed to make measurements of enzyme activity, a form of enzyme reporter, as detected with fluorescence intensity signals by HCS Fluorescent Imaging technology.Data from the assay component APR_HepG2_StressKinase_24hr was analyzed into 1 assay endpoint. This assay endpoint, APR_HepG2_StressKinase_24hr, was analyzed with bidirectional fitting relative to DMSO as the negative control and baseline of activity. Using a type of enzyme reporter, measures of protein for gain or loss-of-signal activity can be used to understand the signaling at the pathway-level as they relate to the gene . Furthermore, this assay endpoint can be referred to as a primary readout, because this assay has produced multiple assay endpoints where this one serves a signaling function. To generalize the intended target to other relatable targets, this assay endpoint is annotated to the cell cycle intended target family, where the subfamily is stress response.
Cells were treated with dimethyl sulfoxide (DMSO) as a solvent control at a final concentration of 0.5% v/v or with compounds in DMSO with a resulting final DMSO concentration of 0.5% v/v. Compound treatment was done at concentrations of 0.39, 0.78, 1.56, 3.12, 6.24, 12.5, 25, 50, 100, and 200 uM in duplicate on each plate. Cells were treated with compounds for 1, 24, or 72 hr. Carbonyl […] m-chloro-phenylhydrazone (CCCP) and taxol were used as positive controls for mitochondrial function and cytoskeletal stability, respectively; DMSO served as the negative control for this experiment. Cells were fixed by the direct addition of 50 uL formaldehyde in Hank's Balanced Salt Solution (HBSS) to a final concentration of 3.7%. After incubation in the fixation medium for 30 min at room temperature (293-298 K), cells were rinsed twice with HBSS and treated with cell permeabilization buffer (16 uL of 0.5% Triton X-100) for 10 min at room temperature (293-298 K) before labeling. For mitochondrial membrane potential and mitochondrial measurements, pre-fixed cells were incubated with 50 uL of MitoTracker Red CMXRos (Invitrogen) at a concentration of 250 nM for 30 min before fixation. In the remaining cases, post-fixed cells were labeled by incubation with a multiplexed mixture of primary antibodies in HBSS for 60 min at room temperature (293-298 K) to detect immunoreactivity of c-Jun (1:500), phospho-histone H3 (1:100), phospho-histone H2A.x (1:200), p53 (1:400), alpha-tubulin (1:200) and Hoechst 33342 (2 ug/mL). Cells were labeled for multiplexed imaging on two separate plates: a) Hoechst 33342, MitoTracker Red, phospho-histone H3, and alpha-tubulin, and b) Hoechst 33342, phospho-histone H2A.x, and c-Jun. A final rinse with HBSS (50 uL) was performed before analysis. The primary and secondary antibodies for the proteins were phospho-histone H3 (rabbit anti-phospho-histone H3 and FITC-donkey anti-rabbit IgG), phospho-histone H2A.x (mouse anti-phospho-histone H2A.x and FITC-donkey anti-mouse IgG), c-Jun (rabbit anti-phospho-c-Jun and Cy3-donkey anti-rabbit IgG), p53 (sheep anti-p53 and Cy5-donkey anti-sheep IgG), alpha-tubulin (mouse anti-alpha-tubulin and Cy5-donkey anti-mouse IgG). These antibodies are available as the CellCiphr HepG2 assay kit (Millipore).Digital images of each well were captured using a Cellomics ArrayScan VTI (Thermo Scientific Cellomics) (0.8 NA objective, 0.63x optical coupler, and XF-93 filter set) at 20x magnification. The images were acquired using the autofocus feature of the ArrayScan instrument, which entails the following steps. First, the camera focuses on channel 1 (Hoechst 33342), where nuclei are identified. Second, a Z offset of 1 um is used for capturing mitochondria (MitoTracker Red). […]

Structure (SMILES) | outcome | AC50
O=C(O)CN(CC(=O)O)CC(=O)O | inactive | 
NC(=Nc1ccccc1)Nc1ccccc1 | inactive | 
CO[C@@H]1COCC[C@@H]1N[C@@H]1CC[C@@](C(=O)N2CCc3ncc(C(F)(F)F)cc3C2)(C(C)C)C1 | inactive | 
CCC(C)N(C)C(=O)c1cc2ccccc2c(-c2ccccc2Cl)n1 (stereo not given) |  | 69.2 µM (active)
O=Cc1ccccc1C=O | inactive | 
CCCC[C@H]1CN(CC2CCOCC2)C(=O)OC12CCN(C1(C)CCN(C(=O)c3c(C)ncnc3C)CC1)CC2 | inactive | 
CCc1cc(C2=C(C(=O)O)N(c3ccccc3C(F)(F)F)S(=O)(=O)c3ccccc32)cc2c1OCO2 | inactive | 
Nc1nc(=S)c2[nH]cnc2[nH]1 | inactive | 
CCCCOC(=O)CCCCC(=O)OCCCC | inactive | 
CSc1ccc(Oc2ccc(S(N)(=O)=O)cc2CN(C)C)cc1C | inactive | 
OCC(CO)n1cnc(-c2ccc(F)cc2)c1-c1ccnc(Oc2ccccc2)n1 | inactive | 
O=C(NS(=O)(=O)/C=C/c1cccs1)c1ccc(F)cc1Br | inactive | 
Cc1c(C)c2c(c(C)c1O)CCC(C)(COc1ccc(CC3SC(=O)NC3=O)cc1)O2 (stereo not given) | inactive | 
C=CCc1ccc(OC)c(OC)c1 | inactive | 
CCOCCOCCO | inactive | 
CC(COCC(C)OC(=O)c1ccccc1)OC(=O)c1ccccc1 (stereo not given) | inactive | 
C#CC(O)C(CC)CCCC (stereo not given) | inactive | 
NC=O | inactive | 
Cc1ccc(C(C)(C)C)c(O)c1 | inactive | 
C/C=C/c1ccc(OC)cc1 | inactive | 

Structure (SMILES) | outcome | AC50
COC(=O)CCC(=O)OC | inactive | 
CC(=O)O | inactive | 
N[C@@H](Cc1c[nH]c2ccccc12)C(=O)O | inactive | 
CC(=O)S[C@H](C(=O)N[C@H]1Cc2ccccc2[C@H]2CCC[C@@H](C(=O)O)N2C1=O)C(C)C | inactive | 
Nc1nc(Cl)nc2c1ncn2[C@H]1C[C@H](O)[C@@H](CO)O1 | inactive | 
CC(N)=O | inactive | 
COc1ccc(C(=O)Nc2nc3ccccc3c(NCc3ccccc3)c2C#N)cc1 | inactive | 
CCc1nc(N)nc(N)c1-c1ccc(Cl)cc1 | inactive | 
CCCCc1nc2cccnc2n1Cc1ccc(-c2ccccc2-c2nnn[nH]2)cc1 | inactive | 
C=CCCCCCCCCCCCC | inactive | 
O=C1CCCCC1 | inactive | 
CCCCCCC(C=O)=Cc1ccccc1 | inactive | 
CCCCC(CC)COP(=O)(OCC(CC)CCCC)OCC(CC)CCCC (stereo not given) | inactive | 
CCCCCCCCCC[N+](C)(C)[O-] | inactive | 
COC(=O)[C@H]1[C@H]2C[C@@H]3c4[nH]c5cc(OC)ccc5c4CCN3C[C@H]2C[C@@H](OC(=O)c2cc(OC)c(OC)c(OC)c2)[C@@H]1OC |  | 55.1 µM (active)
CC(=O)CC(c1ccccc1)c1c(O)c2ccccc2oc1=O (stereo not given) | inactive | 
O=C(Oc1ccccc1)c1cccc(C(=O)Oc2ccccc2)c1 | inactive | 
CC(=O)OCC(COC(C)=O)OC(C)=O | inactive | 
CN(C)C(=O)NC1(c2ccccc2)CCN(CCC[C@]2(c3ccc(Cl)c(Cl)c3)CCCN(C(=O)c3ccccc3)C2)CC1 | inactive | 
Cn1cnc2c1c(=O)[nH]c(=O)n2C | inactive | 
